PD-1 reversal: reversal of PD-1 mediated T-cell inhibition | primary human CD4 T cells, PD-L1 beads, CellTiter-Glo 96 h | activation, % (test concentration not listed) | 29,000 tested, under 10 active; call rule not given here;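 note: 0% = median vehicle wells and 100% = positive control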
Hedgehog inh: Sonic Hedgehog pathway inhibition. Shh-LIGHT2 Gli-luciferase reporter, 30 h. inhibition, % (no concentration beside the values). actives 2.1% (n = 22,000). AID 2313;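 active = mean inhibition across valid replicates above about 65%, limit read from the data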;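 note: pathway switched on by Shh-conditioned medium diluted 1 in 25 in low serum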
MITF inhib: MITF inhibition; TRPM1 promoter luciferase, luminescence, 24 h; inhibition, % (no concentration beside the values); actives 0.28% (n = 37,000); AID 2240; in the data active = inhibition above about 85%;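 note: human melanocyte line stably carrying TRPM1 promoter luciferase reporter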
YB-1 expr inh: YB-1 expression inhibition; U2OS, qRT-PCR YB-1 vs CDIP delta delta Cp, 16 h; active compounds read high; zero = DMSO, each unit about twofold; delta delta Cp (YB-1 minus CDIP) (concentration not given with the values); actives 0.37% (n = 30,000); AID 434959;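 active = delta delta Cp rounded down to an integer at or above 3, about 3 SD of DMSO wells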;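 note: higher means less YB-1 transcript or more CDIP transcript relative to DMSO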
An asterisk follows results filed as active. The sample as a whole holds a higher share of hits than the screen did.

Results for Cc1ccc(S(=O)(=O)/C(C#N)=C/Nc2cc(C(F)(F)F)cc(C(F)(F)F)c2)cc1 ?
PD-1 reversal: -0.4; Hedgehog inh: 101.2*; MITF inhib: 26.5; YB-1 expr inh: -0.157

Results for CC(C)NC(=O)Nc1ccc2c(c1)CC(=O)N([C@@H](C)CO)C[C@H](C)[C@H](CN(C)C(=O)Nc1ccc3c(c1)OCO3)O2 ?
PD-1 reversal: 0.9; Hedgehog inh: 65.3*; MITF inhib: -5.7; YB-1 expr inh: -0.193

Results for COc1cc(OC)c(C(O)C(C)O)cc1OC (stereo unspecified) ?
PD-1 reversal: 1.7; Hedgehog inh: -1.0; MITF inhib: 1.7; YB-1 expr inh: 0.993

What do the screens show for `C[C@@H]1CCCCO[C@@H](CN(C)S(=O)(=O)c2cccs2)[C@@H](C)CN([C@H](C)CO)C(=O)c2cc(NS(C)(=O)=O)ccc2O1`?
PD-1 reversal: -1.3; Hedgehog inh: 66.8*; MITF inhib: -1.7; YB-1 expr inh: -0.253

What do the screens show for `COC(=O)c1ccc(NC(=O)CSc2nnc(-c3ccccc3F)n2C)cc1`?
PD-1 reversal: 1.1; MITF inhib: -1.6

Results for C[C@@H]1CN([C@H](C)CO)C(=O)Cc2cc(NC(=O)C3CCCCC3)ccc2O[C@@H]1CN(C)CC1CCCCC1 ?
PD-1 reversal: 0.8; Hedgehog inh: 75.8*; MITF inhib: -7.9; YB-1 expr inh: 0.104

What do the screens show for `C/C=C(\C)C(=O)O[C@@H]1C(C)=C2[C@H]3OC(=O)[C@](C)(O)[C@]3(O)[C@H](OC(=O)C(C)CC)C[C@@](C)(OC(C)=O)[C@@H]2[C@H]1OC(=O)CCCCCCC` (stereo partly specified)?
Hedgehog inh: 99.0*; YB-1 expr inh: -0.854

How did Nc1nc(Cl)nc2c1ncn2C1OC(CO)[C@H](O)[C@H]1F (stereo partly specified) do in these assays?
PD-1 reversal: -20.4; Hedgehog inh: 19.2; MITF inhib: 29.1; YB-1 expr inh: -0.0195

What do the screens show for `C[C@@H]1O[C@@H](O[C@H]2[C@H](O)[C@@H](O)[C@H](OC[C@H]3O[C@@H](OC(=O)[C@]45CCC(C)(C)CC4C4=CCC6[C@@]7(C)CC[C@H](O)C(C)(C)C7CC[C@@]6(C)[C@]4(C)CC5)[C@H](O)[C@@H](O)[C@@H]3O)O[C@@H]2CO)[C@H](O)[C@H](O)[C@H]1O` (stereo partly specified)?
PD-1 reversal: -9.9; Hedgehog inh: 75.7*; MITF inhib: 44.5; YB-1 expr inh: 1.56

What do the screens show for `Cc1noc(C)c1NC(=O)N(C)C[C@H]1Oc2ccc(NC(=O)CCCCCC(=O)Nc3ccccc3N)cc2C(=O)N([C@H](C)CO)C[C@H]1C`?
PD-1 reversal: 0.5; MITF inhib: 1.2; YB-1 expr inh: 0.288

What do the screens show for `N#Cc1c(C(F)(F)F)cc(-c2cccs2)oc1=S`?
PD-1 reversal: -0.7; Hedgehog inh: -14.3; MITF inhib: -5.6; YB-1 expr inh: -0.4

What do the screens show for `C[C@H]1CN([C@@H](C)CO)C(=O)Cc2cc(NC(=O)Cn3cnnn3)ccc2O[C@@H]1CN(C)Cc1ccc(C(=O)Nc2ccccc2N)cc1`?
PD-1 reversal: 1.9; MITF inhib: -3.0; YB-1 expr inh: -0.4

What do the screens show for `C[C@@H]1CCCCO[C@@H](CN(C)Cc2ccc3c(c2)OCO3)[C@@H](C)CN([C@H](C)CO)C(=O)c2cc(NC(=O)Nc3ccc4c(c3)OCO4)ccc2O1`?
PD-1 reversal: 0.7; Hedgehog inh: 67.8*; MITF inhib: 8.9; YB-1 expr inh: -0.473

What do the screens show for `O=C(CCSc1nc2ccccc2s1)Nc1ccccc1Cl`?
MITF inhib: 86.2*

What do the screens show for `C[C@@H]1CN([C@H](C)CO)C(=O)c2cc(NS(=O)(=O)c3cccs3)ccc2O[C@@H]1CN(C)C(=O)Nc1cccc2ccccc12`?
PD-1 reversal: 0.1; Hedgehog inh: -3.2; MITF inhib: 5.5; YB-1 expr inh: 0.0999

What do the screens show for `C=C(C)C1CCC2(C(=O)O)CCC3(C)C(CCC4C5(C)C(C=O)C(O)C(C)(CO)C5CCC43C)C12` (stereo unspecified)?
PD-1 reversal: 0.9; Hedgehog inh: 8.8; MITF inhib: 15.4; YB-1 expr inh: 0.0406

How did CCCC1O[C@@H]2C[C@H]3[C@@H]4CCC5=CC(=O)C=C[C@]5(C)[C@H]4[C@@H](O)C[C@]3(C)[C@]2(C(=O)CO)O1 (stereo partly specified) do in these assays?
PD-1 reversal: -5.6; Hedgehog inh: 52.2; MITF inhib: -17.9; YB-1 expr inh: 0.19

Results for O=C(OCc1cccc(C(=O)c2ccccc2)c1)c1ccc(-c2nnc(-c3ccccc3)o2)cc1 ?
MITF inhib: -27.7

Results for C=C[C@](C)(CC/C=C(\C)CC[C@H](O)C(C)(C)O)O[C@@H]1O[C@H](CO)[C@@H](O)[C@H](O)[C@H]1O ?
PD-1 reversal: 0.8; Hedgehog inh: -14.1; MITF inhib: -11.0; YB-1 expr inh: 0.75

What do the screens show for `COc1ccc(OC)c(S(=O)(=O)c2ccc(Br)cc2)c1`?
PD-1 reversal: 0.6; Hedgehog inh: -29.0; MITF inhib: 2.2; YB-1 expr inh: -0.108

What do the screens show for `COC(=O)CC(O)(CCCC(C)(C)O)C(=O)O[C@@H]1C(OC)=C[C@]23CCCN2CCc2cc4c(cc2[C@@H]13)OCO4` (stereo partly specified)?
PD-1 reversal: -15.3; Hedgehog inh: 103.7*; MITF inhib: 93.4*; YB-1 expr inh: -0.0916

How did COC(=O)c1cccc(NC(=O)CN(c2ccc(Cl)c(C(F)(F)F)c2)S(C)(=O)=O)c1C do in these assays?
PD-1 reversal: -0.9; MITF inhib: -21.6

How did CCC(=O)OC1(C(=O)CCl)[C@@H](C)C[C@H]2[C@@H]3CCC4=CC(=O)C=C[C@]4(C)[C@@]3(F)[C@@H](O)C[C@@]21C (stereo partly specified) do in these assays?
Hedgehog inh: 50.2; MITF inhib: -30.5; YB-1 expr inh: -0.223

What do the screens show for `OC(c1ccccc1)c1oc2ccccc2c1-c1cnn(-c2ccccc2)c1` (stereo unspecified)?
PD-1 reversal: -13.2; Hedgehog inh: 97.7*; MITF inhib: 70.2; YB-1 expr inh: -0.294

How did COc1ccc(CC(N)C(=O)N[C@H]2[C@@H](O)[C@H](n3cnc4c(N(C)C)ncnc43)O[C@@H]2CO)cc1 (stereo partly specified) do in these assays?
PD-1 reversal: -25.4; Hedgehog inh: 97.1*; MITF inhib: 92.1*; YB-1 expr inh: -0.941

Results for COc1ccc(S(=O)(=O)N(C)C[C@@H]2Oc3ccc(NS(=O)(=O)c4cccs4)cc3CC(=O)N([C@H](C)CO)C[C@H]2C)cc1 ?
PD-1 reversal: -0.5; Hedgehog inh: 1.5; MITF inhib: 1.8; YB-1 expr inh: 0.268

How did COc1ccc(S(=O)(=O)Nc2ccc3c(c2)C(=O)N([C@H](C)CO)C[C@H](C)[C@@H](CN(C)Cc2ccc(Oc4ccccc4)cc2)O3)cc1 do in these assays?
PD-1 reversal: -0.4; Hedgehog inh: 36.8; MITF inhib: 6.0; YB-1 expr inh: 13.5*

How did COc1ccc(C=Nc2ccc(Br)cc2)cc1 do in these assays?
PD-1 reversal: 0.3; Hedgehog inh: 69.1*; MITF inhib: -13.5; YB-1 expr inh: 0.195

Results for CCOc1ccc(NC(=O)CC2NC3CCCCC3NC2=O)cc1 (stereo unspecified) ?
PD-1 reversal: 0.9; MITF inhib: 5.3

How did COc1cc(O)c(C(=O)CCc2ccccc2)c(O)c1Cc1ccccc1O do in these assays?
PD-1 reversal: -0.4; Hedgehog inh: 5.3; MITF inhib: 107.7*; YB-1 expr inh: 0.0563

What do the screens show for `OCC1OC(OCC2OC(NCCc3ccc(O)cc3)C(O)C(O)C2O)C(O)C(O)C1O` (stereo unspecified)?
PD-1 reversal: -1.2; Hedgehog inh: -8.6; MITF inhib: 6.8; YB-1 expr inh: -0.0125

Screening results deposited in PubChem by Broad Institute.
